Assay outcomes as filed in PubChem.
Compounds with a hit are over-represented: about 8.1% of the library has one in this group of screens.
KB-3-1 tox: qHTS assay for MDR1-selective chemotherapeutics: Primary screen using the parental adenocarcinoma cell KB-3-1; Potency, µM (highest dose often 46.1 µM), most hits filed as cytotoxic; 400,000 tested, 1.4% active; KB-3-1 viability, CellTiter-Glo ATP luminescence, 72 h; AID 1347075, 2019; also: % is scaled to controls: 0 for no effect and ±100 for the full control effect; nearly all actives have a fitted effect of over 60% in size
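Luminescent ATP read-out (CellTiter-Glo) measures survival of drug-naive KB-3-1 cells after 72 h compound exposure at 37 °C. Titration series was screened from lowest to highest concentration, with DMSO vehicle plates as background controls.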
MCF10A rereplic: A quantitative high throughput screen for small molecules that induce DNA re-replication in MCF 10a normal breast cells. MCF 10A DNA re-replication, Hoechst nuclear intensity, 48 h. Potency, µM (doses to about 46.1 µM), for inactives: at the highest dose activity, positive = re-replication, usual class: activators. 350,000 tested, 2.9% active; also: % of control where 0% means no effect; nearly all actives have a fitted effect of over 50% in size
KB-V1 MDR tox: qHTS assay for MDR1-selective chemotherapeutics: Primary screen using the drug-selected MDR subline cells KB-V1. KB-V1 MDR cells viability, CellTiter-Glo, 72 h. Potency, µM (doses to about 46.1 µM), usual class: cytotoxic. 400,000 tested, 3.4% active; also: % is scaled to controls: 0 for no effect and ±100 for the full control effect; nearly all actives have a fitted effect of over 60% in size
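Cytotoxicity toward P-gp-expressing KB-V1 cells was determined as loss of CellTiter-Glo luminescence after 72 h at 37 degrees C. Compounds were tested in quantitative HTS format across a concentration range, with curves fitted to normalized data.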
SW480 rereplic: A quantitative high throughput screen for small molecules that induce DNA re-replication in SW480 colon adenocarcinoma cells. SW480 DNA re-replication, Hoechst DNA content imaging, 48 h. Potency, µM (top dose mostly 46.1 µM), for inactives: at the highest dose re-replication activation, most hits filed as activators. 340,000 tested, 1.8% active. AID 624297, 2012; also: % of control where 0% means no effect; nearly all actives have a fitted effect of over 55% in size
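Image-based DNA-content assay: after two days of treatment, nuclei were labelled with the DNA dye Hoechst and imaged, and hits were compounds raising the count of nuclei showing high fluorescence intensity.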
ELG1 repair inh: qHTS screen for small molecules that inhibit ELG1-dependent DNA repair in human embryonic kidney (HEK293T) cells expressing luciferase-tagged ELG1; HEK293T ELG1-luciferase reporter, luminescence, 16 h; DNA damage induced by 5-fluorouridine; Potency, µM (top dose mostly 46.1 µM), for the others: at the highest dose activity change, negative = inhibition, most hits filed as inhibitors; 330,000 tested, 2.3% active; AID 504467, 2011; also: % is scaled to controls: 0 for no effect and ±100 for the full control effect; nearly all actives have a fitted effect of over 55% in size
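Luminescence from the luciferase reporter, measured 30 min after ONE-Glo reagent at room temperature, was the read-out. Beforehand, 2,000 cells per well were exposed for 16 hr at 37 °C to 5-fluorouridine together with compound or vehicle.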
An asterisk follows results filed as active; i = inactive; ? = inconclusive; · = no result shown. Calls follow the shape of the dose curve; as a rule, active = well fitted curve in the direction sought with a large enough effect; inconclusive = small, poorly fitted or top-dose-only effect, or another doubt; inactive = no such curve, though single readings can be large; an effect the other way counts as inactive or inconclusive. Potency is read from the fitted curve at half-maximal effect.

SMILES	KB-3-1 tox	MCF10A rereplic	KB-V1 MDR tox	SW480 rereplic	ELG1 repair inh
COc1ccc(/C=C2\Sc3ccc(C(=O)N4CCN(Cc5ccccc5)CC4)cc3N(C)C2=O)cc1OC	i	20.6µM*	i	?	23.1µM*
COC(=O)[C@@H]1[C@H]2SC(C)(C)[C@H](C(=O)OC)N2C(=O)N1Cc1cc2ccccc2n1S(=O)(=O)c1ccccc1	i	·	i	·	·
CSc1ccc(CN2CCC2(C)C(=O)NCc2cccs2)cc1 (stereo not given)	i	·	i	·	·
FC(F)(F)c1cccc(Nc2nc(N3CCOCC3)nc(N3CCOCC3)n2)c1	?	?	i	?	?
CCCC(=O)Nc1ccc(-c2nc3ncccc3o2)cc1C	i	·	i	·	·
COc1cc(NC(=O)c2cc3c(Cl)nc4ccccc4c3s2)cc(OC)c1OC	i	?	i	5.5%	6.51µM*
Cc1cn([C@H]2C[C@H](O)[C@@H](/C=C/C(=O)NCCN3CCCCC3)O2)c(=O)[nH]c1=O	i	·	i	·	·
COc1ccc(NC(=O)C(=O)NCC2CCCN2S(=O)(=O)c2cc(C)ccc2C)cc1 (stereo not given)	5.8µM*	?	5.8µM*	16.4µM*	?
COc1ccc(CCNC(=O)CSCc2ccc(C)cc2)cc1OC	i	-6.2%	20.6µM*	-5.0%	·
CCCNC(=O)COc1coc(CN2CCN(c3ccccc3F)CC2)cc1=O	i	-11.7%	i	4.8%	-2.2%
COc1ccc(-c2cn(-c3ccccc3)c3[n+]2CCS3)cc1	3.26µM*	20.0%	i	-6.7%	?
Clc1ccc(/C=C/c2nc3ccccc3[nH]2)c(Cl)c1	i	16.4µM*	?	?	?
O=C(O)c1ccc(Cl)c(S(=O)(=O)N(Cc2ccccc2)c2ccccc2)c1	i	9.1%	i	0.5%	-2.8%
Cc1cc(C)c2c(CC(=O)Nc3ccc(S(=O)(=O)N4CCCC(C)C4)cc3)coc2c1 (stereo not given)	i	·	i	·	·
Cc1ccnc(NC(=O)c2ccccc2NC(=O)C(C)(C)C)c1	?	16.4µM*	10.3µM*	16.4µM*	?
CCN(CC)S(=O)(=O)c1ccc(N2CCOCC2)c(NC(=O)Cc2cccc3ccccc23)c1	i	-3.0%	i	-6.9%	7.31µM*
COc1ccc(NC(=O)c2sc3nc(-c4cccnc4)ccc3c2N)cc1	i	?	i	14.6µM*	6.6%
Cn1c(O)c(N=NC(=O)C2COc3ccccc3O2)c2ccccc21 (stereo not given)	i	0.3%	i	-12.7%	-2.6%
CCc1nc2c(OCc3ccc(F)c(F)c3)cccn2c1N(C)C(=O)c1cccs1	i	·	i	·	·
O=C(CS(=O)(=O)c1ccc(Cl)cc1)Nc1nc2ccc(Br)cc2s1	i	·	i	·	·
CCC(c1nnc(SCC(=O)Nc2ccc(NC(C)=O)cc2)n1Cc1ccccc1)N(C)C (stereo not given)	i	1.2%	i	0.7%	5.5%
C=C1CCC2C(C)(C)[C@H](O)CC[C@@]2(C)[C@@H]1COc1cc(=O)oc2ccccc12 (stereo not given in full)	i	?	i	-2.9%	?
N=c1c(C(=O)NCC2CCCO2)cc2c(=O)n3ccccc3nc2n1CCCO (stereo not given)	i	·	i	·	·
Oc1cc(NCc2ccc(Cl)cc2)cc2cccnc12	16.4µM*	-5.8%	i	13.2%	0.9%
CC(C)Cc1nc2oc3c(Cl)ncnc3c2c2c1CCC2	i	?	i	4.11µM*	?
SMILES	KB-3-1 tox	MCF10A rereplic	KB-V1 MDR tox	SW480 rereplic	ELG1 repair inh
O=C(C[C@@H]1C/C=C\C[C@H](Cc2ccc(F)cc2)C(=O)OCCNC1=O)NCCO	i	3.6%	i	-4.5%	11.1%
O=C(Nc1cccc(C(F)(F)F)c1)C1CCN(S(=O)(=O)c2cccc3nsnc23)CC1	i	·	i	·	·
Cc1cccc(C2C=C(c3ccc(C)c(C)c3)Nc3nnnn32)c1 (stereo not given)	20.6µM*	·	?	·	·
COc1ccc([N+](=O)[O-])cc1Nc1c2ccccc2nc2ccccc12	?	2.91µM*	i	?	-27.2%
O=C(NC1CCCCCC1)c1cc(S(=O)(=O)N2CCOCC2)ccc1N1CCCCC1	?	20.7%	8.2µM*	1.0%	0.5%
CC(C)C[C@H]1CN(CCCC[C@H]2CNC(=O)C(=O)N2CCc2ccc(O)cc2)C(=O)C(=O)N1CCC1CCCCC1	i	·	i	·	·
Oc1cccc2c(CC(O)c3c[nH]c4ccccc34)ccnc12 (stereo not given)	0.731µM*	·	?	·	·
COc1cc(Cn2c(=O)sc3ccccc32)ccc1OC(C)C	i	·	i	·	·
O=C(CC(=O)NN=Cc1ccc2c(c1)CCC2)NN=Cc1ccc2c(c1)CCC2	i	8.5%	i	-0.8%	·
O=C(O)/C=C/c1cn(-c2ccccc2)nc1-c1ccc(-c2ccc([N+](=O)[O-])cc2)o1	i	3.26µM*	i	?	-12.3%
CCn1c(COc2ccccc2)nnc1SCC(=O)CC(=O)Nc1ccccc1OC	i	28.6%	i	-0.7%	4.3%
CC1=C(CC(=O)c2ccc(Cl)cc2)C(=O)c2ccccc2C1=O	?	4.11µM*	16.4µM*	4.11µM*	?
CCNC(=O)C1(C)CCCN(C(=O)c2cccnc2Oc2ccccc2)C1 (stereo not given)	i	·	i	·	·
O=c1[nH]c(CSc2nc(-c3ccc(F)cc3)cs2)nc2ccccc12	i	10.5%	5.8µM*	-4.0%	2.0%
COc1cc(C2c3cc4c(cc3CC3COC(=O)N32)OCO4)cc(OC)c1OC (stereo not given)	0.731µM*	1.3µM*	2.06µM*	1.16µM*	·
CCCCN(C)S(=O)(=O)c1ccc(C(=O)Nc2nnc(-c3ccco3)o2)cc1	?	?	?	13µM*	?
C/C(=N\Nc1ccc([N+](=O)[O-])cc1)c1cccc(N)c1	i	?	?	6.2%	8.1%
C[C@H](O)Cc1cc2ccccc2c(=O)o1	i	2.91µM*	i	1.1%	0.0%
COc1ccc(CCC(=O)Nc2ccc(C)c([N+](=O)[O-])c2)cc1	i	18.8%	20.6µM*	13.6%	-2.8%
COc1ccccc1-c1noc(-c2cc(OC)c(OC)c(OC)c2)n1	i	?	?	?	11.6µM*
Clc1cccc(-c2nc3ccccn3c2Nc2ccc3c(c2)OCCO3)c1	i	·	i	·	·
CN(Cc1ccco1)c1ncnc2ccc(-c3ccc4c(ccn4C)c3)cc12	?	?	i	3.66µM*	-23.4%
COc1ccc(OC2C(=O)N(CCc3ccc(OC)c(OC)c3)C2c2ccc3c(c2)OCO3)cc1 (stereo not given)	i	?	?	?	18.4µM*
CCCCCc1ccnc(CC(=O)c2ccc(OC)cc2)c1	23.1µM*	-14.0%	i	-10.0%	·
O=C(c1ccc(F)cc1)n1nc(-c2cccnc2)nc1NCc1ccc(F)cc1	i	·	i	·	·
COC(=O)c1ccc(/C=C/c2c(-c3ccsc3)oc3ccc(N4CCOCC4)cc23)cc1	?	5.8µM*	i	-3.9%	-2.2%
